Measurements taken from the supplement of paper PMC8728848.
The full list was thinned out, with the strongest signals kept by preference.

What was measured:
Test in all cases: glycan array binding signal (z-score within array); higher = stronger binding
Settings in all cases: glycan notation: IUPAC condensed, linker removed
Fuc(a1-2)Gal(b1-4)Glc = biological target: Fuc(a1-2)Gal(b1-4)Glc
Outline: (§1)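 Glycan array binding is given as a within-array Z-score, which can be read as non-binding when negative. The arrays, 3228 of them, came from the Consortium for Functional Glycomics database and were retained only where the protein sequence was available. Z-scores were averaged across arrays of the same protein sequence at different concentrations or buffers and across linkers.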

Fuc(a1-2)Gal(b1-4)GlcNAc = biological target: Fuc(a1-2)Gal(b1-4)GlcNAc
Outline: as §1

[1] = biological target: Fuc(a1-2)Gal(b1-4)[Fuc(a1-3)]GlcNAc(b1-3)Gal(b1-4)[Fuc(a1-3)]GlcNAc(b1-3)Gal(b1-4)[Fuc(a1-3)]GlcNAc
Outline: as §1

[2] = biological target: Fuc(a1-2)Gal(b1-4)[Fuc(a1-3)]GlcNAc(b1-3)GalNAc
Outline: as §1

[3] = biological target: Fuc(a1-2)[Gal(a1-3)]Gal(b1-4)GlcNAc(b1-2)Man(a1-3)[Fuc(a1-2)[Gal(a1-3)]Gal(b1-4)GlcNAc(b1-2)Man(a1-6)]Man(b1-4)GlcNAc(b1-4)[Fuc(a1-6)]GlcNAc
Outline: as §1

[4] = biological target: Fuc(a1-2)[Gal(a1-3)]Gal(b1-4)[Fuc(a1-3)]Glc
Outline: as §1

[5] = biological target: Fuc(a1-2)[Gal(a1-3)]Gal(b1-4)[Fuc(a1-3)]GlcNAc
Outline: as §1

[6] = biological target: Fuc(a1-2)[GalNAc(a1-3)]Gal(b1-3)GlcNAc(b1-6)GalNAc
Outline: as §1

[7] = biological target: Fuc(a1-2)[GalNAc(a1-3)]Gal(b1-4)[Fuc(a1-3)]GlcNAc(b1-3)GalNAc
Outline: as §1

[8] = biological target: Fuc(a1-2)[GalNAc(b1-3)]Gal
Outline: as §1

[9] = biological target: Gal(a1-3)Gal(b1-3)GlcNAc(b1-2)Man(a1-3)[Gal(a1-3)Gal(b1-3)GlcNAc(b1-2)Man(a1-6)]Man(b1-4)GlcNAc(b1-4)GlcNAc
Outline: as §1

[10] = biological target: Gal(a1-3)Gal(b1-3)[Fuc(a1-4)]GlcNAc(b1-2)Man(a1-3)[Gal(a1-3)Gal(b1-3)[Fuc(a1-4)]GlcNAc(b1-2)Man(a1-6)]Man(b1-4)GlcNAc(b1-4)GlcNAc
Outline: as §1

Gal(a1-3)Gal(b1-4)GlcNAc = biological target: Gal(a1-3)Gal(b1-4)GlcNAc
Outline: as §1

[11] = biological target: Gal(b1-3)GlcNAc(b1-2)Man(a1-3)[GlcNAc(b1-4)][Gal(b1-3)GlcNAc(b1-2)Man(a1-6)]Man(b1-4)GlcNAc(b1-4)GlcNAc
Outline: as §1

[12] = biological target: Gal(b1-3)GlcNAc(b1-3)Gal(b1-4)GlcNAc(b1-2)[Gal(b1-3)GlcNAc(b1-3)Gal(b1-4)GlcNAc(b1-6)]Man(a1-6)[Gal(b1-3)GlcNAc(b1-3)Gal(b1-4)GlcNAc(b1-2)Man(a1-3)]Man(b1-4)GlcNAc(b1-4)[Fuc(a1-6)]GlcNAc
Outline: as §1

[13] = biological target: Gal(b1-4)GlcNAc(b1-2)Man(a1-3)[Gal(b1-4)GlcNAc(b1-2)Man(a1-6)]Man(b1-4)GlcNAc(b1-4)[Fuc(a1-6)]GlcNAc
Outline: as §1

[14] = biological target: Gal(b1-4)GlcNAc(b1-3)Gal(b1-4)GlcNAc(b1-2)[Gal(b1-4)GlcNAc(b1-3)Gal(b1-4)GlcNAc(b1-6)]Man(a1-6)[Gal(b1-4)GlcNAc(b1-3)Gal(b1-4)GlcNAc(b1-2)Man(a1-3)]Man(b1-4)GlcNAc(b1-4)GlcNAc
Outline: as §1

[15] = biological target: Gal(b1-4)GlcNAc(b1-3)Gal(b1-4)GlcNAc(b1-2)[Gal(b1-4)GlcNAc(b1-3)Gal(b1-4)GlcNAc(b1-6)]Man(a1-6)[Gal(b1-4)GlcNAc(b1-3)Gal(b1-4)GlcNAc(b1-2)Man(a1-3)]Man(b1-4)GlcNAc(b1-4)[Fuc(a1-6)]GlcNAc
Outline: as §1

[16] = biological target: Gal(b1-4)GlcNAc(b1-3)Gal(b1-4)GlcNAc(b1-3)Gal(b1-4)GlcNAc(b1-3)Gal(b1-4)GlcNAc(b1-3)Gal(b1-4)GlcNAc(b1-2)[Gal(b1-4)GlcNAc(b1-3)Gal(b1-4)GlcNAc(b1-3)Gal(b1-4)GlcNAc(b1-3)Gal(b1-4)GlcNAc(b1-3)Gal(b1-4)GlcNAc(b1-6)]Man(a1-6)[Gal(b1-4)GlcNAc(b1-3)Gal(b1-4)GlcNAc(b1-3)Gal(b1-4)GlcNAc(b1-3)Gal(b1-4)GlcNAc(b1-3)Gal(b1-4)GlcNAc(b1-2)Man(a1-3)]Man(b1-4)GlcNAc(b1-4)[Fuc(a1-6)]GlcNAc
Outline: as §1

[17] = biological target: Gal3S(b1-4)[Fuc(a1-3)]GlcNAc6S
Outline: as §1

Gal6S(b1-4)Glc6S = biological target: Gal6S(b1-4)Glc6S
Outline: as §1

[18] = biological target: Glc(a1-6)Glc(a1-6)Glc(a1-6)Glc
Outline: as §1

[19] = biological target: GlcA3S(b1-3)Gal(b1-4)GlcNAc(b1-3)Gal(b1-4)Glc
Outline: as §1

[20] = biological target: GlcNAc(b1-2)Man(a1-3)[GlcNAc(b1-2)Man(a1-6)]Man(b1-4)GlcNAc(b1-4)[Fuc(a1-6)]GlcNAc
Outline: as §1

[21] = biological target: GlcNAc(b1-2)[GlcNAc(b1-6)]Man(a1-6)[GlcNAc(b1-2)Man(a1-3)]Man(b1-4)GlcNAc(b1-4)[Fuc(a1-6)]GlcNAc
Outline: as §1

GlcNAc(b1-3)Gal(b1-4)Glc = biological target: GlcNAc(b1-3)Gal(b1-4)Glc
Outline: as §1

[22] = biological target: GlcNAc(b1-3)Gal(b1-4)GlcNAc(b1-3)Gal(b1-4)GlcNAc(b1-3)Gal(b1-4)GlcNAc(b1-2)Man(a1-3)[GlcNAc(b1-3)Gal(b1-4)GlcNAc(b1-3)Gal(b1-4)GlcNAc(b1-3)Gal(b1-4)GlcNAc(b1-2)Man(a1-6)]Man(b1-4)GlcNAc(b1-4)GlcNAc
Outline: as §1

[23] = biological target: GlcNAc(b1-3)Gal(b1-4)GlcNAc(b1-3)Gal(b1-4)GlcNAc(b1-3)Gal(b1-4)GlcNAc(b1-3)Gal(b1-4)GlcNAc(b1-2)Man(a1-3)[GlcNAc(b1-3)Gal(b1-4)GlcNAc(b1-3)Gal(b1-4)GlcNAc(b1-3)Gal(b1-4)GlcNAc(b1-3)Gal(b1-4)GlcNAc(b1-2)Man(a1-6)]Man(b1-4)GlcNAc(b1-4)GlcNAc
Outline: as §1

[24] = biological target: GlcNAc(b1-3)Gal(b1-4)GlcNAc(b1-6)[GlcNAc(b1-3)]Gal(b1-4)GlcNAc
Outline: as §1

GlcNAc(b1-3)GalNAc = biological target: GlcNAc(b1-3)GalNAc
Outline: as §1

[25] = biological target: GlcNAc(b1-4)GlcNAc(b1-4)GlcNAc
Outline: as §1

[26] = biological target: GlcNAc(b1-4)GlcNAc(b1-4)GlcNAc(b1-4)GlcNAc(b1-4)GlcNAc
Outline: as §1

[27] = biological target: GlcNAc(b1-4)GlcNAc(b1-4)GlcNAc(b1-4)GlcNAc(b1-4)GlcNAc(b1-4)GlcNAc
Outline: as §1

[28] = biological target: Man(a1-3)[Man(a1-6)]Man(b1-4)GlcNAc(b1-4)[Fuc(a1-6)]GlcNAc
Outline: as §1

[29] = biological target: Neu5Ac(a2-3)Gal(b1-3)GlcNAc(b1-2)[Neu5Ac(a2-3)Gal(b1-3)GlcNAc(b1-4)]Man(a1-6)[Neu5Ac(a2-3)Gal(b1-3)GlcNAc(b1-2)Man(a1-3)]Man(b1-4)GlcNAc(b1-4)GlcNAc
Outline: as §1

[30] = biological target: Neu5Ac(a2-3)Gal(b1-3)[Neu5Ac(a2-6)]GlcNAc(b1-3)[Fuc(a1-3)[Gal(b1-4)]GlcNAc(b1-6)]Gal(b1-4)Glc
Outline: as §1

[31] = biological target: Neu5Ac(a2-3)Gal(b1-4)[Fuc(a1-3)]GlcNAc(b1-3)Gal(b1-4)GlcNAc
Outline: as §1

[32] = biological target: Neu5Ac(a2-3)Gal(b1-4)[Fuc(a1-3)]GlcNAc(b1-6)[Gal(b1-3)]GalNAc
Outline: as §1

[33] = biological target: Neu5Ac(a2-3)[GalNAc(b1-4)]Gal(b1-4)GlcNAc
Outline: as §1

[34] = biological target: Neu5Ac(a2-6)Gal(b1-3)GlcNAc(b1-3)[Gal(b1-4)GlcNAc(b1-6)]Gal(b1-4)Glc
Outline: as §1

[35] = biological target: Neu5Ac(a2-6)Gal(b1-4)GlcNAc(b1-2)Man(a1-3)Man(b1-4)GlcNAc(b1-4)GlcNAc
Outline: as §1

[36] = biological target: Neu5Ac(a2-6)Gal(b1-4)GlcNAc(b1-2)Man(a1-6)[GlcNAc(b1-2)Man(a1-3)]Man(b1-4)GlcNAc(b1-4)GlcNAc
Outline: as §1

[37] = biological target: Neu5Ac(a2-6)Gal(b1-4)GlcNAc(b1-3)Gal(b1-4)GlcNAc(b1-3)[Neu5Ac(a2-6)Gal(b1-4)GlcNAc(b1-3)Gal(b1-4)GlcNAc(b1-6)]GalNAc
Outline: as §1

[38] = biological target: Neu5Ac(a2-6)Gal(b1-4)GlcNAc(b1-3)Gal(b1-4)GlcNAc(b1-6)[Gal(b1-3)]GalNAc
Outline: as §1

Neu5Ac(a2-6)GalNAc = biological target: Neu5Ac(a2-6)GalNAc
Outline: as §1

[39] = biological target: Neu5Ac(a2-6)GlcNAc(b1-4)GlcNAc(b1-4)GlcNAc
Outline: as §1

[40] = biological target: Neu5Ac(a2-8)Neu5Ac(a2-3)Gal(b1-3)GalNAc(b1-4)[Neu5Ac(a2-8)Neu5Ac(a2-3)]Gal(b1-4)Glc
Outline: as §1

[41] = biological target: Neu5Ac(a2-8)Neu5Ac(a2-8)Neu5Ac(a2-3)[Gal(b1-3)GalNAc(b1-4)]Gal(b1-4)Glc
Outline: as §1

[42] = biological target: Neu5Ac(a2-8)Neu5Ac(a2-8)Neu5Ac(a2-3)[GalNAc(b1-4)]Gal(b1-4)Glc
Outline: as §1

B1: Nc3LysM (protein)
chain: QFTVPPDTTAEPNTIKTCTWWHVAGSGDSCTSIASTYGITSEQFARWDMETTDSPKNPSVATACKLTVGNSYCIENNFGQDDPPTPSISSSTLIGTATTSTTASTTTGNGISTPTPIQEGMETATTTTSSGNGITTPTPTQAGMETVGNCDRFHLVKSGDQCGTIASTYGITLANFYSWNPAVGTSCQSLWLDTYVCVRTIGFVPPKTTTTTTKKPTSTTSAGGVATPTPTQPGMETVSGCKKFHKGRGNVSTVASGDQCGTIATRYGISLANFYSWNPAVGSSCQTLWLDYYVCVGR
Fuc(a1-2)Gal(b1-4)Glc
  glycan array binding signal (z-score): 0.401
Fuc(a1-2)Gal(b1-4)GlcNAc
  glycan array binding signal (z-score): -0.219
[1]
  glycan array binding signal (z-score): 0.172
[2]
  glycan array binding signal (z-score): -0.251
[3]
  glycan array binding signal (z-score): -0.173
[4]
  glycan array binding signal (z-score): 0.064
[5]
  glycan array binding signal (z-score): -0.157
[6]
  glycan array binding signal (z-score): -0.237
[7]
  glycan array binding signal (z-score): -0.076
[8]
  glycan array binding signal (z-score): -0.092
[9]
  glycan array binding signal (z-score): 0.295
[10]
  glycan array binding signal (z-score): 0.161
Gal(a1-3)Gal(b1-4)GlcNAc
  glycan array binding signal (z-score): 0.019
[11]
  glycan array binding signal (z-score): 0.083
[12]
  glycan array binding signal (z-score): 0.304
[13]
  glycan array binding signal (z-score): -0.048
[14]
  glycan array binding signal (z-score): 0.008
[15]
  glycan array binding signal (z-score): -0.048
[16]
  glycan array binding signal (z-score): 0.342
[17]
  glycan array binding signal (z-score): 0.178
Gal6S(b1-4)Glc6S
  glycan array binding signal (z-score): 0.307
[18]
  glycan array binding signal (z-score): 0.326
[19]
  glycan array binding signal (z-score): -0.126
[20]
  glycan array binding signal (z-score): 0.106
[21]
  glycan array binding signal (z-score): -0.037
GlcNAc(b1-3)Gal(b1-4)Glc
  glycan array binding signal (z-score): -0.132
[22]
  glycan array binding signal (z-score): -0.013
[23]
  glycan array binding signal (z-score): -0.036
[24]
  glycan array binding signal (z-score): 0.184
GlcNAc(b1-3)GalNAc
  glycan array binding signal (z-score): 0.056
[25]
  glycan array binding signal (z-score): 2.52
[26]
  glycan array binding signal (z-score): 17.3
[27]
  glycan array binding signal (z-score): 16.7
[28]
  glycan array binding signal (z-score): 0.04
[29]
  glycan array binding signal (z-score): 0.123
[30]
  glycan array binding signal (z-score): -0.004
[31]
  glycan array binding signal (z-score): 0.009
[32]
  glycan array binding signal (z-score): -0.127
[33]
  glycan array binding signal (z-score): -0.172
[34]
  glycan array binding signal (z-score): -0.162
[35]
  glycan array binding signal (z-score): 0.14
[36]
  glycan array binding signal (z-score): 0.31
[37]
  glycan array binding signal (z-score): 0.111
[38]
  glycan array binding signal (z-score): -0.099
Neu5Ac(a2-6)GalNAc
  glycan array binding signal (z-score): 0.071
[39]
  glycan array binding signal (z-score): -0.143
[40]
  glycan array binding signal (z-score): -0.231
[41]
  glycan array binding signal (z-score): 0.394
[42]
  glycan array binding signal (z-score): -0.059
